Screening results (PubChem BioAssay)
Most compounds without a hit are left out; they make up all but 4.7% or so of the library.
D1 agonist = activates the human D1 dopamine receptor. P21728. HEK293 T-REx D1 cells, calcium flux, agonist mode. activation, % at 2 µM. 360,000 compounds, 1% hits. AID 504660; in the data active = activation above about 30%; also: 0% is about no effect
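Tetracycline-induced HEK293 TREx D1 cells, force-coupled to calcium signalling, were dye-loaded with a no-wash calcium kit. Compound was pin-added after a 10 s baseline. Fluorescence was read kinetically at 1 cycle/s for 180 s, with calcium rises flagged as agonism.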
TRHR agonist-1 = TRH receptor (human) agonism; P34981; TRHR cells, calcium flux fluo-8, FDSS agonist mode; activation, % at 2 µM; 360,000 compounds, 0.18% hits; AID 493084; in the data active = activation above about 30%; also: 0% is about no effect
Target sequence (P34981 whole entry, looked up): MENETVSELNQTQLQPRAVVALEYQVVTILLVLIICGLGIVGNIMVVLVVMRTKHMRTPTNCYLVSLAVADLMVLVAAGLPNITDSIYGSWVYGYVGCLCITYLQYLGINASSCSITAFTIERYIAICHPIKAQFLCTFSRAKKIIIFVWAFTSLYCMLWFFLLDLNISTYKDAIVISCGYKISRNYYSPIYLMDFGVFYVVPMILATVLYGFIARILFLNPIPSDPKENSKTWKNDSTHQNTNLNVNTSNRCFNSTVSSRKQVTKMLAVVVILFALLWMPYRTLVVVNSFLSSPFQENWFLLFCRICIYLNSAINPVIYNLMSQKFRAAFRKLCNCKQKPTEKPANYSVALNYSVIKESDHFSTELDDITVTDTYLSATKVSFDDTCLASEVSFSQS
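TRHR-expressing cells loaded with fluo-8 calcium dye; 23 nL library compound pin-transferred, kinetic FDSS fluorescence (Ex 480/Em 530) recorded about 180 s for agonist-induced calcium release, before a 10 nM TRH EC20 addition for potentiator mode.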
TRHR enhancer-1 = allosterically enhances the human TRH receptor | P34981 | 360,000 compounds, 0.66% hits | enhancement, % at 2 µM | TRHR cells, fluo-8 calcium fluorescence, EC20 TRH enhancement | AID 493056; in the data active = enhancement above about 30%; also: 0% is about no effect
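TRHR-expressing cells loaded with fluo-8 calcium dye were read kinetically (ex 480/em 530) during compound addition, then stimulated with an EC20 of TRH (10 nM final). Enhancement of the Gq-mediated intracellular calcium response was scored.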
D1 antagonist = antagonists of human D1 dopamine receptor; HEK293 TREx D1 cells, calcium flux, dopamine EC80; hits give low values; activity change, negative = inhibition, % at 10 µM; 360,000 compounds, 3.2% hits; AID 504652; in the data active = activity change below about -30%; also: % is scaled to controls: 0 for no effect and ±100 for the full control effect
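Cells carrying a force-coupled, tetracycline-inducible human D1 receptor report calcium flux. Each well gets a 10 s baseline, compound with 180 s monitoring, then an EC80 dopamine stimulus with a second 180 s kinetic read.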
D1 PAM = enhances dopamine response at the human D1 receptor | P21728 | HEK293 TREx D1 cells, calcium flux, dopamine EC20 potentiation | potentiation, % at 10 µM | 360,000 compounds, 0.036% hits; in the data active = potentiation above about 30%; also: 0% is about no effect
TRHR enhancer-2 = confirmation of human TRH receptor allosteric enhancers; shares compounds with TRHR enhancer-1; TRH receptor cell assay, enhancer confirmation qHTS; activity change, negative = inhibition, % at 46.1 µM; 970 tested, under 10 active; AID 493076;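 also: compound effect scored on response to added TRH at EC20 of 10 nM; 0% is about no effect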
TRHR agonist-2 = human TRH receptor agonism confirmation | Potency, µM (highest dose often 46.1 µM), without a hit: top-dose activation, usual class: activators | shares compounds with TRHR enhancer-1 | TRHR-expressing cells, agonist activation read-out | 970 compounds, 8% hits; also: potency is read from the fitted curve at half-maximal effect; 0% is about no effect; nearly all actives have a fitted effect of over 75% in size
* hit, by the source's call; ! = a repeat was not active. Unless noted, calls follow the shape of the dose curve; as a rule, active = well fitted curve in the direction sought with a large enough effect; inconclusive = small, poorly fitted or top-dose-only effect, or another doubt; inactive = no such curve, though single readings can be large; an effect the other way counts as inactive or inconclusive.

How did Cc1cccc(C(=O)NCCc2ccc(S(N)(=O)=O)cc2)c1[N+](=O)[O-] do in these assays?
D1 agonist: 0; TRHR agonist-1: 0; TRHR enhancer-1: 8; D1 antagonist: 7; D1 PAM: 0

How did CC(=O)Nc1nonc1-c1nnc(SCC(=O)Nc2cc(C)ccc2C)n1-c1ccccc1 do in these assays?
D1 agonist: 4; TRHR agonist-1: 0; TRHR enhancer-1: -9; D1 antagonist: 4; D1 PAM: -1

How did CCn1c(C)c(C)c2cc(C(=O)NC3CCCCCC3)ccc21 do in these assays?
D1 agonist: 1; TRHR agonist-1: 0; TRHR enhancer-1: 45*; D1 antagonist: -2; D1 PAM: 0; TRHR enhancer-2: inconclusive; TRHR agonist-2: 2%

What do the screens show for `CCOc1ccccc1CNC(=O)CCCn1c(=O)c2cccn2c2ccc(F)cc21`?
D1 agonist: 0; TRHR agonist-1: 0; TRHR enhancer-1: -1; D1 antagonist: 11; D1 PAM: -1

What do the screens show for `O=S(=O)(NCC1(N2CCOCC2)CCCCC1)c1ccc(Cl)cc1C(F)(F)F`?
D1 agonist: 2; TRHR agonist-1: 46*; TRHR enhancer-1: 7; D1 antagonist: 1; D1 PAM: -4; TRHR enhancer-2: 4; TRHR agonist-2: inconclusive

What do the screens show for `CCN(CC)c1ccc(-c2nc(-c3ccccc3C)no2)cc1[N+](=O)[O-]`?
D1 agonist: 0; TRHR agonist-1: 0; TRHR enhancer-1: 3; D1 antagonist: 4; D1 PAM: -1

Results for COc1cc(C(=S)N2CCOCC2)ccc1OC(=O)c1cccc(C)c1 ?
D1 agonist: 7; TRHR agonist-1: -1; TRHR enhancer-1: 49*; D1 antagonist: -10; D1 PAM: -1; TRHR enhancer-2: -10; TRHR agonist-2: 0%

What do the screens show for `COc1ccc(CCNC(=O)c2ccc3c(c2)N(Cc2ccccc2C)C(=O)c2ccccc2S3)cc1OC`?
D1 agonist: 5; TRHR agonist-1: 1; TRHR enhancer-1: 2; D1 antagonist: -11; D1 PAM: -2

Results for Cc1ccc(NC(=O)c2cc(S(=O)(=O)N3CCCc4ccccc43)ccc2F)cc1F ?
D1 agonist: 6; TRHR agonist-1: 4; TRHR enhancer-1: -9; D1 antagonist: -31*; D1 PAM: -3

Results for CCCCC(CC)CNC(=O)CN1C(=O)CSc2ccc(S(=O)(=O)N3CCOCC3)cc21 (stereo not drawn) ?
D1 agonist: -4; TRHR agonist-1: -1; TRHR enhancer-1: -8; D1 antagonist: 15; D1 PAM: 3

What do the screens show for `Cc1ccc(/C(N)=N/OC(=O)Cc2cccs2)cc1`?
D1 agonist: 0; TRHR agonist-1: 0; TRHR enhancer-1: 6; D1 antagonist: 10; D1 PAM: 7

What do the screens show for `N/C(=N\NC(=O)c1cccs1)c1cc2ccccc2oc1=O`?
D1 agonist: 2; TRHR agonist-1: -1; TRHR enhancer-1: 3; D1 antagonist: -13; D1 PAM: -2

Results for COc1ccc(CNC(=O)c2cc3c(-c4ccccc4F)nn(C)c3s2)cc1 ?
D1 agonist: 12; TRHR agonist-1: 1; TRHR enhancer-1: -4; D1 antagonist: -9; D1 PAM: -1

What do the screens show for `O=C(CNC(=O)c1ccncc1)N/N=C/c1ccccn1`?
D1 agonist: 2; TRHR agonist-1: 0; TRHR enhancer-1: -3; D1 antagonist: 17; D1 PAM: -11

What do the screens show for `CC1CCN(CCCNC(=O)c2ccc3c(=O)n(Cc4ccc(Cl)cc4)c(=S)[nH]c3c2)CC1`?
D1 agonist: 12; TRHR agonist-1: 1; TRHR enhancer-1: -7; D1 antagonist: 0; D1 PAM: -8

What do the screens show for `CN1CCN(C(=O)CSc2ccc(Cl)cc2)CC1`?
D1 agonist: 0; TRHR agonist-1: 0; TRHR enhancer-1: 43*; D1 antagonist: 10; D1 PAM: -3; TRHR enhancer-2: 6; TRHR agonist-2: 0%

How did COc1ccccc1NC(=O)Cn1c(=O)n(-c2cccc(C(C)=O)c2)c(=O)c2c3c(sc21)CN(C(C)=O)CC3 do in these assays?
D1 agonist: -1; TRHR agonist-1: 0; TRHR enhancer-1: 1; D1 antagonist: 16; D1 PAM: 1

What do the screens show for `Cc1ccc(CNC(=O)CS(=O)(=O)Cc2nc(-c3ccccc3C)oc2C)cc1`?
D1 agonist: 4; TRHR agonist-1: 1; TRHR enhancer-1: -4; D1 antagonist: -8; D1 PAM: -2

What do the screens show for `CCN(CC)CCCNC(=S)N1CCN(c2nc(-c3ccccc3)cs2)CC1`?
D1 agonist: 29; TRHR agonist-1: 2; TRHR enhancer-1: 42*; D1 antagonist: -37*; D1 PAM: -19; TRHR enhancer-2: -9; TRHR agonist-2: inconclusive

Results for COC(=O)c1cccc(NC(=O)CN2CCc3ccccc3C2)c1 ?
D1 agonist: 3; TRHR agonist-1: 0; TRHR enhancer-1: 71*; D1 antagonist: -9; D1 PAM: 0; TRHR enhancer-2: -4; TRHR agonist-2: 6%

What do the screens show for `COc1cc(OC)cc(C(=O)NC(C)c2ccc(Br)cc2)c1` (stereo not drawn)?
D1 agonist: 41*; TRHR agonist-1: 0; TRHR enhancer-1: -9; D1 antagonist: 4; D1 PAM: -1

What do the screens show for `CCN(CC)C(=O)c1cc2c(=O)c3cc(Cl)ccc3oc2nc1C`?
D1 agonist: 4; TRHR agonist-1: -2; TRHR enhancer-1: 73*; D1 antagonist: -18; D1 PAM: -4; TRHR enhancer-2: 0; TRHR agonist-2: -1%

What do the screens show for `CCCSc1ncc(Cl)c(C(=O)Nc2c(C(=O)Nc3ccc(C)cc3)oc3ccccc23)n1`?
D1 agonist: 1; TRHR agonist-1: 0; TRHR enhancer-1: 19; D1 antagonist: 0; D1 PAM: 0

Results for Cc1ccccc1-c1ccnc2[nH]n(-c3ccccc3)c(=O)c12 ?
D1 agonist: 4; TRHR agonist-1: 0; TRHR enhancer-1: 4; D1 antagonist: -37*!; D1 PAM: 14

How did Cc1cc(O)c(C2(C(F)(F)F)NCCNC2=O)cc1C (stereo not drawn) do in these assays?
D1 agonist: 4; TRHR agonist-1: 2; TRHR enhancer-1: 43*; D1 antagonist: 2; D1 PAM: -5; TRHR enhancer-2: -3; TRHR agonist-2: 0%

Results for N#Cc1c(C(F)(F)F)cc(-c2ccc(F)cc2)nc1SCC(=O)O ?
D1 agonist: 4; TRHR agonist-1: 0; TRHR enhancer-1: 18; D1 antagonist: -2; D1 PAM: -4

What do the screens show for `CC(=O)NS(=O)(=O)c1ccc(NC(=O)c2ccc(Cl)cc2[N+](=O)[O-])cc1`?
D1 agonist: 2; TRHR agonist-1: 0; TRHR enhancer-1: 50*; D1 antagonist: -7; D1 PAM: -1; TRHR enhancer-2: -6; TRHR agonist-2: 5%

What do the screens show for `Cc1cc(SC(C)C(=O)NCC(=O)Nc2ccc(F)c(F)c2F)nc2ccccc12` (stereo not drawn)?
D1 agonist: 1; TRHR agonist-1: 0; TRHR enhancer-1: 43*; D1 antagonist: 4; D1 PAM: 2; TRHR enhancer-2: inconclusive; TRHR agonist-2: 2%

How did CCCNC(=O)c1nc(C)n(-c2cc(Cl)ccc2Cl)n1 do in these assays?
D1 agonist: 2; TRHR agonist-1: 0; TRHR enhancer-1: 64*; D1 antagonist: -9; D1 PAM: -4; TRHR enhancer-2: 1; TRHR agonist-2: 1%
